From PubChem BioAssay AID1159580 (chemical genetic matrix, 2015)
Screen size: about 5,500 compounds; about 2,000 (36%) were called active. Not shown: some 18% with an inconclusive outcome. Rule as the data show it: active = normalized growth mostly below about 0.91 (no sharp cut-off); inconclusive = no clear call, values can overlap the other calls; inactive = mostly above about 0.92. This is one part of the list.

Assay: chemical genetic growth profiling, strain panel (AID 1159580);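 also: tested at 20 µM; growth read once vehicle control cultures reached saturation at 30 °C; 1 = growth at the plate median or of vehicle wells; lower values mean less growth of the strain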
Settings: growth OD

Measured: normalized growth

COc1cc([C@H]2Oc3cc([C@H]4Oc5cc(O)cc(O)c5C(=O)[C@@H]4O)ccc3O[C@@H]2CO)ccc1O
inactive: S. cerevisiae deletion strains, locus YJR075W, strain HOC1, hits give low values 0.999 | S. cerevisiae deletion strains, locus YKL009W, strain mrt4, hits give low values 0.984 | S. cerevisiae deletion strains, locus YKL068W, hits give low values 0.981 | S. cerevisiae deletion strains, locus YKL085W, strain MDH1 (second series), hits give low values 1.02 | S. cerevisiae deletion strains, locus YKL085W, strain MDH1, hits give low values 1.02 | S. cerevisiae deletion strains, locus YKL160W, strain elf1, hits give low values 1.01 | S. cerevisiae deletion strains, locus YKL190W, strain CNB1, hits give low values 0.989 | S. cerevisiae deletion strains, locus YKR001C, strain vps1, hits give low values 0.961 | S. cerevisiae deletion strains, locus YKR026C, strain gcn3, hits give low values 1.01 | S. cerevisiae deletion strains, locus YKR091W, strain srl3, hits give low values 1.01 | S. cerevisiae deletion strains, locus YLL001W, strain dnm1, hits give low values 1.01 | S. cerevisiae deletion strains, locus YLL026W, hits give low values 1.01 | S. cerevisiae deletion strains, locus YLL041C, strain sdh2, hits give low values 1.01 | S. cerevisiae deletion strains, locus YLR027C, strain aat2, hits give low values 1.02 | S. cerevisiae deletion strains, locus YLR039C, strain RIC1, hits give low values 0.945 | S. cerevisiae deletion strains, locus YLR058C, strain SHM2, hits give low values 0.998 | S. cerevisiae deletion strains, locus YLR102C, strain apc9, hits give low values 0.979 | S. cerevisiae deletion strains, locus YLR113W, strain HOG1, hits give low values 0.986 | S. cerevisiae deletion strains, locus YLR221C, strain rsa3, hits give low values 0.988 | S. cerevisiae deletion strains, locus YLR258W, strain gsy2, hits give low values 1 | S. cerevisiae deletion strains, locus YLR262C, strain YPT6 (second series), hits give low values 1.03 | S. cerevisiae deletion strains, locus YLR262C, strain YPT6, hits give low values 0.953 | S. cerevisiae deletion strains, locus YLR268W, strain sec22, hits give low values 0.965 | S. cerevisiae deletion strains, locus YLR320W, strain mms22, hits give low values 0.991 | S. cerevisiae deletion strains, locus YLR330W, strain CHS5, hits give low values 1 | S. cerevisiae deletion strains, locus YLR342W, strain FKS1 (second series), hits give low values 1.01 | S. cerevisiae deletion strains, locus YLR342W, strain FKS1, hits give low values 1.01 | S. cerevisiae deletion strains, locus YLR357W, strain rsc2, hits give low values 1.03 | S. cerevisiae deletion strains, locus YLR370C, strain arc18, hits give low values 1 | S. cerevisiae deletion strains, locus YLR371W, strain rom2, hits give low values 0.971 | S. cerevisiae deletion strains, locus YLR384C, strain iki3, hits give low values 1.02 | S. cerevisiae deletion strains, locus YLR418C, strain cdc73, hits give low values 0.978 | S. cerevisiae deletion strains, locus YML016C, strain PPZ1, hits give low values 1.01 | S. cerevisiae deletion strains, locus YML032C, strain rad52, hits give low values 0.945 | S. cerevisiae deletion strains, locus YML120C, strain ndi1, hits give low values 1.01 | S. cerevisiae deletion strains, locus YML124C, strain tub3, hits give low values 0.986 | S. cerevisiae deletion strains, locus YMR058W, strain fet3, hits give low values 0.998 | S. cerevisiae deletion strains, locus YMR078C, strain ctf18, hits give low values 0.979 | S. cerevisiae deletion strains, locus YMR125W, strain sto1, hits give low values 1.03 | S. cerevisiae deletion strains, locus YMR129W, hits give low values 1.01 | S. cerevisiae deletion strains, locus YMR205C, strain PFK2, hits give low values 1.01 | S. cerevisiae deletion strains, locus YMR223W, strain ubp8, hits give low values 0.958 | S. cerevisiae deletion strains, locus YMR231W, strain pep5, hits give low values 1.01 | S. cerevisiae deletion strains, locus YMR263W, strain SAP30, hits give low values 0.998 | S. cerevisiae deletion strains, locus YMR307W, strain GAS1, hits give low values 0.905 | S. cerevisiae deletion strains, locus YNL067W, strain RPL9B, hits give low values 0.994 | S. cerevisiae deletion strains, locus YNL071W, strain lat1, hits give low values 0.995 | S. cerevisiae deletion strains, locus YNL128W, strain TEP1, hits give low values 0.993 | S. cerevisiae deletion strains, locus YNL153C, strain GIM3, hits give low values 1 | S. cerevisiae deletion strains, locus YNL183C, strain NPR1, hits give low values 0.932 | S. cerevisiae deletion strains, locus YNL209W, strain ssb2, hits give low values 1.01 | S. cerevisiae deletion strains, locus YNL233W, strain BNI4, hits give low values 0.997 | S. cerevisiae deletion strains, locus YNL248C, strain rpa49, hits give low values 1.01 | S. cerevisiae deletion strains, locus YNL250W, strain rad50, hits give low values 0.975 | S. cerevisiae deletion strains, locus YNL271C, strain bni1, hits give low values 0.969 | S. cerevisiae deletion strains, locus YNL298W, strain CLA4, hits give low values 0.965 | S. cerevisiae deletion strains, locus YNL307C, strain MCK1, hits give low values 0.969 | S. cerevisiae deletion strains, locus YNL322C, strain KRE1 (second series), hits give low values 1.01 | S. cerevisiae deletion strains, locus YNL322C, strain KRE1, hits give low values 0.993 | S. cerevisiae deletion strains, locus YNR049C, strain mso1, hits give low values 1.01 | S. cerevisiae deletion strains, locus YNR052C, strain pop2, hits give low values 0.979 | S. cerevisiae deletion strains, locus YOL006C, strain TOP1, hits give low values 0.969 | S. cerevisiae deletion strains, locus YOL012C, strain htz1 0.746 | S. cerevisiae deletion strains, locus YOL147C, strain pex11, hits give low values 0.973 | S. cerevisiae deletion strains, locus YOR001W, strain rrp6, hits give low values 1.01 | S. cerevisiae deletion strains, locus YOR061W, strain CKA2, hits give low values 1 | S. cerevisiae deletion strains, locus YOR069W, strain VPS5, hits give low values 1.01 | S. cerevisiae deletion strains, locus YOR070C, strain gyp1, hits give low values 1.01 | S. cerevisiae deletion strains, locus YOR080W, strain dia2, hits give low values 1.02 | S. cerevisiae deletion strains, locus YOR083W, strain WHI5, hits give low values 1.01 | S. cerevisiae deletion strains, locus YOR106W, strain vam3, hits give low values 1.01 | S. cerevisiae deletion strains, locus YOR136W, strain idh2, hits give low values 0.973 | S. cerevisiae deletion strains, locus YOR144C, strain elg1, hits give low values 0.96 | S. cerevisiae deletion strains, locus YOR184W, strain ser1, hits give low values 0.947 | S. cerevisiae deletion strains, locus YOR231W, strain MKK1, hits give low values 1.02 | S. cerevisiae deletion strains, locus YOR265W, strain rbl2, hits give low values 1.01 | S. cerevisiae deletion strains, locus YOR270C, strain vph1, hits give low values 0.961 | S. cerevisiae deletion strains, locus YOR290C, strain snf2, hits give low values 0.996 | S. cerevisiae deletion strains, locus YOR316C, strain cot1, hits give low values 0.985 | S. cerevisiae deletion strains, locus YPL051W, strain arl3, hits give low values 1 | S. cerevisiae deletion strains, locus YPL055C, strain LGE1, hits give low values 0.995 | S. cerevisiae deletion strains, locus YPL078C, strain atp4, hits give low values 1.02 | S. cerevisiae deletion strains, locus YPL106C, strain sse1, hits give low values 0.994 | S. cerevisiae deletion strains, locus YPL240C, strain hsp82, hits give low values 1.01 | S. cerevisiae deletion strains, locus YPL241C, strain CIN2, hits give low values 0.975 | S. cerevisiae deletion strains, locus YPL256C, strain CLN2, hits give low values 1.01 | S. cerevisiae deletion strains, locus YPR119W, strain clb2, hits give low values 0.993 | S. cerevisiae deletion strains, locus YPR141C, strain kar3, hits give low values 0.985 | S. cerevisiae deletion strains, locus YPR163C, strain tif3, hits give low values 0.973 | S. cerevisiae deletion strains, locus YPR167C, strain met16, hits give low values 0.996 | S. cerevisiae deletion strains, strain wtn01, hits give low values 0.987 | S. cerevisiae strains, strain wild type, hits give low values 1
